Data: PubChem BioAssay (NCI)
Compounds without any hit were thinned out: in the full panel of roughly 83,000, 20% have a hit.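 Negative percent growth values reflect cell death: -40 means 40% of the cells present at the start died, and -100 means all died.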 Active and inactive are the calls of the source. Rule for the calls: active = growth percent below 10; inactive = the rest.

Experiments:
Test in all cases: NCI-60 one-dose screen, 48 h (100 = growth as untreated, 0 = no growth, -100 = all killed)
NCI-H23 lung = conditions: 10 µM unless noted
NCI-H226 lung = conditions: 10 µM unless noted
NCI-H322M lung = conditions: 10 µM unless noted
HOP-62 NSCLC = conditions: 10 µM unless noted
NCI-H460 lung = conditions: 10 µM unless noted
786-0 renal = conditions: 10 µM unless noted
MDA-MB-231 breast = conditions: 10 µM unless noted
SF-268 CNS = conditions: 10 µM unless noted
SF-539 CNS = conditions: 10 µM unless noted
M14 melanoma = conditions: 10 µM unless noted
HCT-15 colon = conditions: 10 µM
U251 CNS = conditions: 10 µM unless noted
UACC-62 melanoma = conditions: 10 µM unless noted
SK-MEL-28 melanoma = conditions: 10 µM unless noted
UO-31 renal = conditions: 10 µM unless noted
OVCAR-5 ovarian = conditions: 10 µM unless noted
MDA-MB-435 melanoma = conditions: 10 µM unless noted
SW-620 colon = conditions: 10 µM unless noted
MCF7 breast = conditions: 10 µM unless noted
KM12 colon = conditions: 10 µM unless noted

Measured: growth

CN1C(=O)NC(=O)C(N=Nc2ccc(Cl)cc2)C1=O (stereo not drawn)
inactive: NCI-H23 lung 95.3% | NCI-H226 lung 105% | NCI-H322M lung 102% | HOP-62 NSCLC 123% | NCI-H460 lung 102% | 786-0 renal 78.4% | MDA-MB-231 breast 85.7% | SF-268 CNS 93.5% | SF-539 CNS 101% | M14 melanoma 81.5% | HCT-15 colon 88% | U251 CNS 108% | UACC-62 melanoma 49.9% | SK-MEL-28 melanoma 122% | UO-31 renal 104% | OVCAR-5 ovarian 98.9% | MDA-MB-435 melanoma 95.7% | SW-620 colon 106% | MCF7 breast 93% | KM12 colon 82.6%

CC(C)N=C(NC(C)C)N1CC1
inactive: NCI-H23 lung 113% | NCI-H226 lung 108% | NCI-H322M lung 118% | HOP-62 NSCLC 108% | NCI-H460 lung 116% | 786-0 renal 116% | MDA-MB-231 breast 96.9% | SF-268 CNS 108% | SF-539 CNS 103% | M14 melanoma 128% | HCT-15 colon 110% | U251 CNS 105% | UACC-62 melanoma 105% | SK-MEL-28 melanoma 106% | UO-31 renal 113% | OVCAR-5 ovarian 106% | MDA-MB-435 melanoma 103% | SW-620 colon 110% | MCF7 breast 102% | KM12 colon 110%

COc1cc(C2=NN(c3ccccc3)C(c3sc(N(CCCl)CCCl)nc3Cl)C2)cc(OC)c1OC (stereo not drawn)
inactive: NCI-H23 lung 92.5% | NCI-H226 lung 81.8% | NCI-H322M lung 91.4% | HOP-62 NSCLC 79.7% | NCI-H460 lung 91.6% | 786-0 renal 91.8% | MDA-MB-231 breast 85.6% | SF-268 CNS 80.7% | SF-539 CNS 110% | M14 melanoma 91.5% | HCT-15 colon 97.5% | U251 CNS 85.6% | UACC-62 melanoma 48.4% | SK-MEL-28 melanoma 99.1% | UO-31 renal 75.5% | OVCAR-5 ovarian 99.5% | MDA-MB-435 melanoma 101% | SW-620 colon 97.2% | MCF7 breast 86.6% | KM12 colon 82.8%

O=CN1N=C(c2ccccc2)CC1c1sc(N(CCCl)CCCl)nc1Cl (stereo not drawn)
inactive: NCI-H23 lung 87.5% | NCI-H226 lung 85.1% | NCI-H322M lung 82.4% | HOP-62 NSCLC 86.9% | NCI-H460 lung 106% | 786-0 renal 104% | MDA-MB-231 breast 77.8% | SF-268 CNS 101% | SF-539 CNS 109% | M14 melanoma 103% | HCT-15 colon 92.8% | U251 CNS 96.5% | UACC-62 melanoma 67.5% | SK-MEL-28 melanoma 98.7% | UO-31 renal 71.7% | OVCAR-5 ovarian 90.6% | MDA-MB-435 melanoma 99.2% | SW-620 colon 105% | MCF7 breast 90.1% | KM12 colon 98.9%

Cc1ccc(N)cc1[As]=[As]c1cc(N)ccc1C (stereo not drawn)
active: NCI-H23 lung -56.4% | NCI-H226 lung -93.2% | 786-0 renal -89.3% | MDA-MB-231 breast -92.6% | SF-268 CNS -83.6% | SF-539 CNS -94.5% | M14 melanoma -72.2% | HCT-15 colon -68.5% | U251 CNS -98.7% | UACC-62 melanoma -90.4% | SK-MEL-28 melanoma -94.2% | UO-31 renal -99.7% | OVCAR-5 ovarian -90.6% | MDA-MB-435 melanoma -89% | SW-620 colon -57% | MCF7 breast -74.9%
inactive: NCI-H322M lung 50.3% | HOP-62 NSCLC 14.9% | NCI-H460 lung 60.4% | KM12 colon 65.7%

C[C@]12CC[C@H](OC3OC(O)C(O)C(O)C3O)C=C1CCC1C2CC[C@]2(C)[C@@H](c3ccc(=O)oc3)CC[C@]12O (stereo partly drawn)
inactive: U251 CNS 104%
active: NCI-H23 lung -68.9% | NCI-H226 lung -70.6% | NCI-H322M lung -71.8% | HOP-62 NSCLC -97.8% | NCI-H460 lung -80.1% | 786-0 renal -84.4% | MDA-MB-231 breast -72.1% | SF-268 CNS -99.4% | SF-539 CNS -83.1% | M14 melanoma -81% | HCT-15 colon -81.8% | UACC-62 melanoma -84.3% | SK-MEL-28 melanoma -82.9% | UO-31 renal -92.3% | MDA-MB-435 melanoma -88.2% | SW-620 colon -90.5% | MCF7 breast -64.3% | KM12 colon -93.8%

O=C(CI)Nc1ccc(Br)cc1
inactive: NCI-H23 lung 32% | NCI-H226 lung 69.7% | NCI-H322M lung 95.4% | NCI-H460 lung 95.3% | 786-0 renal 91.3% | MDA-MB-231 breast 44.2% | SF-268 CNS 75.8% | SF-539 CNS 95.8% | M14 melanoma 14.1% | UACC-62 melanoma 79.2% | SK-MEL-28 melanoma 109% | OVCAR-5 ovarian 94.9% | MDA-MB-435 melanoma 52% | MCF7 breast 32.4% | KM12 colon 88.1%
active: HOP-62 NSCLC -62.7% | HCT-15 colon 1.13% | U251 CNS -18.8% | UO-31 renal -82.3% | SW-620 colon -86.7%

CCC(CO)NC1CCCCC1 (stereo not drawn)
inactive: NCI-H23 lung 87.5% | NCI-H226 lung 114% | NCI-H322M lung 97.2% | HOP-62 NSCLC 88.7% | NCI-H460 lung 100% | 786-0 renal 76% | MDA-MB-231 breast 58% | SF-268 CNS 86.9% | SF-539 CNS 17.7% | M14 melanoma 84.6% | HCT-15 colon 76.4% | U251 CNS 55.1% | UACC-62 melanoma 91.9% | SK-MEL-28 melanoma 102% | UO-31 renal 66% | OVCAR-5 ovarian 92.4% | MDA-MB-435 melanoma 74.2% | SW-620 colon 34.6% | MCF7 breast 63.4% | KM12 colon 54.6%

CCCCCN(CCCCC)CC(O)c1ccc(C)c(Cl)c1 (stereo not drawn)
inactive: NCI-H23 lung 89.3% | NCI-H226 lung 84.4% | NCI-H322M lung 102% | HOP-62 NSCLC 90.1% | NCI-H460 lung 101% | 786-0 renal 98.2% | MDA-MB-231 breast 97.4% | SF-268 CNS 106% | SF-539 CNS 101% | M14 melanoma 96% | HCT-15 colon 99.9% | U251 CNS 92.4% | UACC-62 melanoma 90.5% | SK-MEL-28 melanoma 96.6% | UO-31 renal 88.3% | OVCAR-5 ovarian 83.8% | MDA-MB-435 melanoma 104% | SW-620 colon 103% | MCF7 breast 95.5% | KM12 colon 105%

ClCCN(CCCl)c1nc(Cl)c(C2CC(c3ccc(Cl)cc3)=NN2c2cc(Cl)cc(Cl)c2)s1 (stereo not drawn)
inactive: NCI-H23 lung 94.1% | NCI-H226 lung 99.9% | NCI-H322M lung 102% | HOP-62 NSCLC 98.4% | NCI-H460 lung 101% | 786-0 renal 103% | MDA-MB-231 breast 107% | SF-268 CNS 102% | SF-539 CNS 118% | M14 melanoma 95.8% | HCT-15 colon 105% | U251 CNS 98.6% | UACC-62 melanoma 82.7% | SK-MEL-28 melanoma 121% | UO-31 renal 91.3% | OVCAR-5 ovarian 108% | MDA-MB-435 melanoma 103% | SW-620 colon 99.2% | MCF7 breast 95.1% | KM12 colon 108%

COC(C)(C)CCC[C@H](C)C/C=C/C(C)=C/C(=O)OC(C)C
inactive: NCI-H23 lung 78.7% | NCI-H226 lung 103% | NCI-H322M lung 108% | HOP-62 NSCLC 107% | NCI-H460 lung 109% | 786-0 renal 85.8% | MDA-MB-231 breast 102% | SF-268 CNS 103% | SF-539 CNS 118% | M14 melanoma 100% | HCT-15 colon 101% | U251 CNS 95.9% | UACC-62 melanoma 96.6% | SK-MEL-28 melanoma 101% | UO-31 renal 84.9% | OVCAR-5 ovarian 128% | MDA-MB-435 melanoma 97.4% | SW-620 colon 105% | KM12 colon 107%

O=[N+]([O-])c1ccccc1N1CCNCC1
inactive: NCI-H23 lung 96.4% | NCI-H226 lung 107% | NCI-H322M lung 96% | HOP-62 NSCLC 89.4% | NCI-H460 lung 109% | 786-0 renal 94.1% | MDA-MB-231 breast 114% | SF-268 CNS 95.2% | SF-539 CNS 99.8% | M14 melanoma 97.8% | HCT-15 colon 105% | U251 CNS 97.4% | UACC-62 melanoma 95.8% | SK-MEL-28 melanoma 104% | UO-31 renal 84.6% | OVCAR-5 ovarian 94% | MDA-MB-435 melanoma 103% | SW-620 colon 104% | MCF7 breast 105% | KM12 colon 101%

C1CNC2CCCC2C1 (stereo not drawn)
inactive: NCI-H23 lung 108% | NCI-H226 lung 98.1% | NCI-H322M lung 104% | HOP-62 NSCLC 102% | NCI-H460 lung 108% | 786-0 renal 105% | MDA-MB-231 breast 118% | SF-268 CNS 104% | SF-539 CNS 102% | M14 melanoma 107% | HCT-15 colon 99.2% | U251 CNS 105% | UACC-62 melanoma 108% | SK-MEL-28 melanoma 111% | UO-31 renal 82.5% | OVCAR-5 ovarian 103% | MDA-MB-435 melanoma 105% | SW-620 colon 103% | MCF7 breast 99.7% | KM12 colon 97%

Cc1cc(C)nc(C)c1.[Cl][Hg][Cl]
inactive: NCI-H23 lung 98.9% | NCI-H226 lung 120% | NCI-H322M lung 91.5% | HOP-62 NSCLC 102% | NCI-H460 lung 101% | 786-0 renal 104% | MDA-MB-231 breast 118% | SF-268 CNS 102% | SF-539 CNS 103% | M14 melanoma 97.3% | HCT-15 colon 101% | U251 CNS 91.6% | UACC-62 melanoma 95% | SK-MEL-28 melanoma 94% | UO-31 renal 95.5% | OVCAR-5 ovarian 114% | MDA-MB-435 melanoma 83.9% | SW-620 colon 105% | MCF7 breast 82.7% | KM12 colon 96.2%

CO[C@@H](c1ccccc1Cl)[C@H](C)OC(N)=O
inactive: NCI-H23 lung 93.7% | NCI-H226 lung 96.4% | NCI-H322M lung 95.1% | HOP-62 NSCLC 96.1% | NCI-H460 lung 105% | 786-0 renal 98.7% | MDA-MB-231 breast 102% | SF-268 CNS 97.4% | SF-539 CNS 96.6% | M14 melanoma 89.9% | HCT-15 colon 96.9% | U251 CNS 94.1% | UACC-62 melanoma 93.1% | SK-MEL-28 melanoma 102% | UO-31 renal 85.7% | OVCAR-5 ovarian 91.5% | MDA-MB-435 melanoma 97.8% | SW-620 colon 100% | MCF7 breast 102% | KM12 colon 109%

CC(C)CCC[C@@H](C)[C@H]1CC[C@H]2[C@@H]3CC=C4C[C@@H](OC(=O)Cc5ccc(N(CCCl)CCCl)cc5)CC[C@]4(C)[C@H]3CC[C@]12C
inactive: NCI-H23 lung 107% | NCI-H226 lung 94.3% | NCI-H322M lung 214% | HOP-62 NSCLC 105% | NCI-H460 lung 97.8% | 786-0 renal 96.7% | MDA-MB-231 breast 101% | SF-268 CNS 108% | SF-539 CNS 94.1% | M14 melanoma 108% | HCT-15 colon 108% | U251 CNS 109% | UACC-62 melanoma 94.4% | SK-MEL-28 melanoma 111% | UO-31 renal 90% | OVCAR-5 ovarian 98.2% | MDA-MB-435 melanoma 113% | SW-620 colon 109% | MCF7 breast 99% | KM12 colon 109%
